For assay [1] the following is noted: Ebola virus entry assay, green channel fluorescence.
The conditions of assay [2]: Ebola virus entry assay, blue channel fluorescence.
For assay [3] the following is noted: Ebola virus entry assay, reporter ratio channel; AC50: Channel type: primary unless noted; outcome: Channel type: primary unless noted.
The conditions of assay [4]: Ebola virus entry assay, blue channel (ratio component).
For assay [5] the following is noted: Ebola virus entry cell assay, ratio channel.
A short description of assay [6]: Immunotoxin (HA22) sensitization/mitigation study. Vehicle arm (PBS) (AID 1159510). Also: potency is read from the fitted curve at half-maximal effect. To be noted: cancer cells viability with PBS vehicle (HA22 study); series mostly up to 46.1 µM.
Assay [7] can be described thus: Immunotoxin (SS1P) sensitization/mitigation study. Vehicle arm (DMEM) (AID 1159513). Also: potency is read from the fitted curve at half-maximal effect. The following applies: cell viability with vehicle (DMEM); series mostly up to 46.1 µM.
The conditions of assay [8]: Ebola virus entry reporter assay, green channel fluorescence. A general note: In a reporter assay the amount or activity of a reporter protein is the signal.
The nature of assay [9]: High-throughput drug toxicity screening in the BPDCN cell line Gen2.2 (AID 1224824).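 Also: cells exposed to compounds for 48 h before reading.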 The following applies: Gen2.2 BPDCN cells; at 45.8 µM (top of the series). In a few lines: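 Gen2.2 cells (500/well) in phenol red-free RPMI with 10% FBS were exposed to compounds for 48 h at 37 °C, 5% CO2. Viability was read by CellTiter-Glo luminescence and normalized to DMSO (100%) and 9.2 uM bortezomib (0%).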

Assay [10] can be described thus: qHTS assay for measurement of the activity of small molecule inhibitors on Zika virus induced Caspase-3 activity in human iPSC derived neural progenitor cells (hNPCs) (AID 1224857; active = well fitted curve in the direction sought with a large enough effect; an effect the other way counts as inactive or inconclusive; also: % of control where 0% means no effect; nearly all actives have a fitted effect of over 65% in size). To be noted: hNPCs ZIKV-induced caspase-3/7, Caspase-Glo luminescence, 6 h; series mostly up to 45.7 µM. In short, it runs like this:
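Human iPSC-derived neural progenitor cells pretreated 1 hr with compounds, then infected with Zika virus (2 FFU/cell) for 6 hours at 37 C. Caspase-3/7 measured by Caspase-Glo luminescence; % inhibition calculated from induction scaled to uninfected (0%) and infected (100%) wells.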
(In general: qHTS replaces the single test concentration by a dilution series.)

Assay [11] in a line: qHTS assay for measurement of the activity of small molecule inhibitors on Zika virus induced Caspase-3 activity in human astrocytoma cells (AID 1224859; active = well fitted curve in the direction sought with a large enough effect; an effect the other way counts as inactive or inconclusive;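 also: plate controls were ZIKV-infected untreated cells for no effect and uninfected cells for full effect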). To be noted: SNB-19 ZIKV-induced caspase-3/7, luminescence, 6 h; series mostly up to 45.7 µM. In short, it runs like this: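 SNB-19 astrocytoma cells, 250/well, pretreated 1 h with compounds, then Zika virus at 2 FFU/cell for 6 h at 37 C; Caspase-Glo 3/7 luminescence after 30 min; percent inhibition normalised to uninfected and infected controls.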

Assay [12] in a line: qHTS Screen of the MIPE 4.0 Collection Against Ewings Sarcoma (EW8) (AID 1259255; active = well fitted curve in the direction sought with a large enough effect; an effect the other way counts as inactive or inconclusive; also: nearly all actives have a fitted effect of over 35% in size; also: potency is read from the fitted curve at half-maximal effect;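 as to viability: 100% = DMSO-treated cells and 0% = medium-only wells without cells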). To be noted: EW8 Ewing sarcoma viability, CellTiter-Glo, 48 h; series mostly up to 45.8 µM. In a few lines:
(§1)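 CellTiter-Glo luminescence after 48 h compound exposure (titration) gave viability; percent activity used DMSO-treated cells as no inhibition and medium-only wells as full inhibition. Cells grown in RPMI/5% FBS, dosed 4 h post-seeding.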

Assay [13] in a line: qHTS assay to identify small molecule inhibitors of chordoma cells - UCH-1 (AID 1259355; active = well fitted curve in the direction sought with a large enough effect; an effect the other way counts as inactive or inconclusive; also: % is scaled to controls: 0 for no effect and ±100 for the full control effect; nearly all actives have a fitted effect of over 55% in size). The following applies: UCH-1 chordoma viability, CellTiter-Glo, 48 h, combination; series mostly up to 46.1 µM. In short, it runs like this:
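800 cells/well, overnight attach; compounds pinned at 15 concs, then auranofin/camptothecin/doxorubicin/rubitecan/topotecan combo added; 48hr 37 C, 5% CO2; CellTiter-Glo, 30min RT, luminescence.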

Assay [14] in a line: qHTS assay to identify small molecule inhibitors of chordoma cells - UCH-2 (AID 1259356; active = well fitted curve in the direction sought with a large enough effect; an effect the other way counts as inactive or inconclusive; also: % is scaled to controls: 0 for no effect and ±100 for the full control effect). The following applies: UCH-2 chordoma viability, CellTiter-Glo ATP luminescence, 48 h; series mostly up to 46.1 µM.
Assay [15] is described as follows: Identifying Small Molecule Inhibitors of Pancreatic Cancer Stem Cells (A2780, Spheroid) (AID 1259357; active = well fitted curve in the direction sought with a large enough effect; an effect the other way counts as inactive or inconclusive;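 also: compound exposure lasted 48 h before the ATP luminescence read; 100% = DMSO treated cells and 0% = wells without cells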). The following applies: Potency: A2780 spheroid viability; series mostly up to 46.1 µM. In short, it runs like this:
(§2)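 Luminescent ATP readout (CellTiter-Glo) quantifies surviving cells after a 48 h drug incubation. Normalization uses DMSO wells as no inhibition and media-only wells as full inhibition; bortezomib served as positive control.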

A short description of assay [16]: Identifying Small Molecule Inhibitors of Pancreatic Cancer Stem Cells (SN12C, Adherent) (AID 1259358; active = well fitted curve in the direction sought with a large enough effect; an effect the other way counts as inactive or inconclusive;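 also: cell survival measured after 48 h of compound exposure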). To be noted: viability/growth inhibition; series mostly up to 46.1 µM. In short, it runs like this:
(§3)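 Cytotoxicity read by CellTiter-Glo luminescence after 48 h compound exposure at 37C; percent activity scaled between DMSO-treated cells and cell-free wells. Spheroid formats used cells pre-formed 14 days in stem cell media on hydrogel.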

A short description of assay [17]: Identifying Small Molecule Inhibitors of Pancreatic Cancer Stem Cells (Panc1, Spheroid) (AID 1259359; active = well fitted curve in the direction sought with a large enough effect; an effect the other way counts as inactive or inconclusive;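 also: compound exposure lasted 48 h before reading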). To be noted: Panc1 spheroid cancer stem cell viability; series mostly up to 46.1 µM. In short, it runs like this:
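Spheroids grown 14 days in stem cell media on hydrogel-coated nonadherent plates; 2D lines seeded directly. Compounds added after 4 h attachment, 48 h at 37C, 5% CO2; CellTiter-Glo luminescence normalized to DMSO (no inhibition) and no-cell wells (full inhibition).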

Assay [18] can be described thus: Identifying Small Molecule Inhibitors of Pancreatic Cancer Stem Cells (SN12C, Spheroid) (AID 1259360; active = well fitted curve in the direction sought with a large enough effect; an effect the other way counts as inactive or inconclusive;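 also: 100% = DMSO-treated cells and 0% = wells without cells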). To be noted: Potency: SN12C spheroid viability; series mostly up to 46.1 µM. In short, it runs like this:
as §2

Assay [19] in a line: Identifying Small Molecule Inhibitors of Pancreatic Cancer Stem Cells (A278, Adherent) (AID 1259361; active = well fitted curve in the direction sought with a large enough effect; an effect the other way counts as inactive or inconclusive;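 also: 100% = DMSO-treated cells and 0% = cell-free media-only wells; nearly all actives have a fitted effect of over 35% in size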). The following applies: series mostly up to 46.1 µM. In a few lines:
as §3

Assay [20] is described as follows: qHTS Screen of the MIPE 4.0 Collection Against Ewings Sarcoma (TC71) (AID 1259253; active = well fitted curve in the direction sought with a large enough effect; an effect the other way counts as inactive or inconclusive;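 also: 100% = DMSO-treated cells and 0% = medium-only wells without cells; nearly all actives have a fitted effect of over 40% in size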). To be noted: TC71 Ewing sarcoma viability, CellTiter-Glo, 48 h; series mostly up to 45.8 µM. In a few lines:
as §1

Inconclusive results are not listed. For part of these data: Results with a measured potency or affinity are listed apart. The source made the active and inactive calls. Numbered stars: 1 amine (or outer) side, 2 acyl side, 3 side chain; on linkers, the order of the positions; unused ones are H or OH. Bridge positions count the residues as written; N and C are the ends. Square brackets hold non-standard residues; d marks the D form. Peptide text beside a SMILES is read from it. I, II: the chains in the order shown. Actinocin(9to1) = Cc1c2oc3c(C)ccc(C(=O)[*:1])c3nc-2c(C(=O)[*:2])c(N)c1=O; NMeV = CN[C@H](C(=O)O)C(C)C; Sar = CNCC(=O)O

For orientation: AC50 means the concentration giving half of the maximal activity seen.

As for `c1cnc2cc3c(cc2n1)C1CNCC3C1`, the compound was classed as inactive in assay [1], in assay [2], in [3], in [4] and in assay [5].

For the compound `CN(C)C(=N)N=C(N)N`, the compound was called inactive in [1], in assay [2], in assay [3], in [4] and in assay [5]. The Potency result in assay [6] and in assay [7] was “inactive” throughout.

Turning to `CC(=O)CCCCn1c(=O)c2c(ncn2C)n(C)c1=O`, the call in assay [1], in assay [2], in assay [3], in [4] and in [5] was inactive.

Regarding `Nc1nc(F)nc2c1ncn2[C@@H]1O[C@H](CO)[C@@H](O)[C@@H]1O`, the call in assay [1], in assay [2], in assay [3], in assay [4] and in assay [5] was inactive.

For the compound `Nc1ccn([C@@H]2O[C@H](CO)[C@@H](O)C2(F)F)c(=O)n1`, the outcome in assay [1], in [2], in [3], in assay [4] and in assay [5] was inactive. Further, the Potency in assay [6] was 12.1 nM (active).

On to `Cc1cc(C)cc(OCC2CNC(=O)O2)c1` (stereo not given), for which the outcome in [1], in [2], in assay [3], in [4] and in assay [5] was inactive.

As for `CC(C)C(=O)Nc1ccc([N+](=O)[O-])c(C(F)(F)F)c1`, the call in assay [1], in assay [2], in [3], in assay [4] and in assay [5] was inactive.

For the compound `Nc1ccc(O)c(C(=O)O)c1`, the compound was classed as inactive in assay [1], in assay [2], in assay [8] and in [5]. Moreover, the AC50 in assay [3] is 31.6 µM (active).

As for `CCOC(=O)[C@H](CCc1ccccc1)N[C@@H](C)C(=O)N1Cc2cc(OC)c(OC)cc2C[C@H]1C(=O)O`, the compound was classed as inactive in assay [1], in assay [2], in assay [3], in [4] and in [5].

As to `Cc1ccnc2c1NC(=O)c1cccnc1N2C1CC1`, the compound was called inactive in assay [1], in assay [2], in [3], in assay [4] and in assay [5].

With `Cc1cccc(Nc2ccncc2S(=O)(=O)NC(=O)NC(C)C)c1`, the outcome in assay [1], in assay [2], in assay [3], in assay [4] and in assay [5] was inactive.

With `CC(C)CC(N(C)C)C1(c2ccc(Cl)cc2)CCC1` (stereo not given), the outcome in [1], in assay [2], in assay [3], in [4], in [5] and in [11] was inactive. Besides, the cell viability, % of control (lower = more cytotoxic) in [9] stood at 134%. Moreover, the Potency result in assay [10], in [13] and in [14] was “inactive” each time. The Potency in assay [12] is 18.7 µM (active).

`CN(C)CCc1c[nH]c2ccc(CS(=O)(=O)N3CCCC3)cc12`: the outcome in assay [1], in assay [2], in [3], in assay [4] and in [5] was inactive.

As for `COc1ccccc1OCC(O)COC(N)=O` (stereo not given), the outcome in assay [1], in assay [2], in [3], in assay [4] and in assay [5] was inactive.

Consider `NS(=O)(=O)Cc1noc2ccccc12`, for which the call in assay [1], in [2], in assay [3], in assay [4] and in [5] was inactive.

Turning to `Cc1nc2n(c(=O)c1CCN1CCC(c3noc4cc(F)ccc34)CC1)CCC[C@H]2O`, the call in assay [1], in assay [2], in assay [3], in assay [4] and in assay [5] was inactive.

As for `Cc1c2oc3c(C)ccc(C(=O)N[C@@H]4C(=O)N[C@H](C(C)C)C(=O)N5CCC[C@H]5C(=O)N(C)CC(=O)N(C)[C@@H](C(C)C)C(=O)O[C@@H]4C)c3nc-2c(C(=O)N[C@@H]2C(=O)N[C@H](C(C)C)C(=O)N3CCC[C@H]3C(=O)N(C)CC(=O)N(C)[C@@H](C(C)C)C(=O)O[C@@H]2C)c(N)c1=O` (I: T[dV]P[Sar][NMeV] / II: T[dV]P[Sar][NMeV]; ester I:1-I:C, II:1-II:C; linker I:N-II:N via Actinocin(9to1)), the result in [1], in [2], in assay [3], in assay [4] and in [5] was inactive.

As to `Nc1ncn([C@@H]2O[C@H](CO)[C@@H](O)[C@H]2O)c(=O)n1`, the compound was called inactive in [1], in [2], in assay [3], in [4] and in [5]. The results for the Potency in [6] and in [7] were 4180 nM (active) and 14.8 µM (active), respectively.

Take `COc1ccc(OC)c(C(O)CNC(=O)CN)c1` (stereo not given): the call in assay [1], in assay [2], in assay [3], in assay [4] and in assay [5] was inactive.

As for `CC1Cc2ccccc2N1NC(=O)c1ccc(Cl)c(S(N)(=O)=O)c1` (stereo not given), the compound was called inactive in assay [1], in assay [2], in assay [3], in [4] and in [5].

In the case of `CCC(C(N)=O)N1CCCC1=O` (stereo not given), the result in assay [1], in assay [2], in assay [3], in [4], in assay [5] and in [11] was inactive. In addition, the Potency entry in assay [13] and in assay [14] was “inactive” in each case.

`CN(C)CCc1c[nH]c2ccc(C[C@H]3COC(=O)N3)cc12`: the outcome in assay [1], in assay [2], in [3], in assay [4] and in [5] was inactive.

Turning to `Cn1c(CCCC(=O)O)nc2cc(N(CCCl)CCCl)ccc21`, the compound was classed as inactive in assay [1], in assay [2], in assay [3], in [4], in [5] and in [11]. Further, the call in assay [17] was inactive. For the same compound, the Potency entry in assay [6], in assay [7], in assay [13], in assay [14], in assay [15] and in assay [16] was “inactive” throughout. The Potency result in [18] is “inactive”. For the same compound, the cell viability, % of control (lower = more cytotoxic) in assay [9] is 53.7%. Further, in [19], the IC50 (viability decrease) result was “inactive”.

Turning to `O=C1[C@H](CC[C@H](O)c2ccc(F)cc2)[C@@H](c2ccc(O)cc2)N1c1ccc(F)cc1`, the compound was called inactive in assay [1], in assay [2], in assay [8] and in assay [5]. In addition, the AC50 in assay [3] is 28.2 µM (active).

For `CCN(C(C)=O)c1cccc(-c2ccnc3c(C#N)cnn23)c1`, the call in [1], in [2], in [3], in assay [4], in assay [5] and in assay [11] was inactive. In addition, the Potency entry in [13] and in assay [14] was “inactive” each time.

Regarding `CCCC(C)(COC(N)=O)COC(=O)NC(C)C` (stereo not given), the outcome in [1], in assay [2], in assay [3], in assay [4], in assay [5] and in [11] was inactive. Also, in [9], the cell viability, % of control (lower = more cytotoxic) is 386%. Further, the Potency entry in assay [10], in [20], in assay [12], in [13] and in [14] was “inactive” in each case.

Values taken from PubChem BioAssay (NCATS).
